# Shown are actives, neighbours in structure and some others; about 11% of the full set was active somewhere.
# AMA1-RON2 inh: qHTS for Inhibitors of AMA1-RON; Towards Development of Antimalarial Drug Lead: Primary Screen; actives 0.2% (n = 360,000); AlphaScreen AMA1-biotinylated RON2 peptide binding; Potency, µM (top dose mostly 58.2 µM), for the others: at the top dose activity change, negative = inhibition, usual class: inhibitors; Plasmodium falciparum AMA1 (3D7) - RON2 peptide interaction;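 note: 0% = vehicle wells and -100% = peptide control; nearly all actives have a fitted effect of over 45% in size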
#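 AMA1 (3D7) with his tag at 25 nM final met compounds first, then biotinylated RON2 peptide at 25 nM; detection used donor plus acceptor beads, 10 µg/mL apiece, read by AlphaScreen after 30 min at room temperature.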
# AmpC detergent: qHTS Inhibitors of AmpC Beta-Lactamase (assay with detergent); P00811; AmpC hydrolysis of nitrocefin, absorbance 480 nm, 0.01% Triton; Potency, µM (titrated, usually from 114 µM), without a hit: top-dose activity change, negative = inhibition, actives largely listed as inhibitors; actives 0.041% (n = 370,000); AID 485294, 2010;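 note: 0% = no-compound wells and -100% = no-enzyme wells; nearly all actives have a fitted effect of over 25% in size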
# Target sequence (P00811 whole entry, looked up): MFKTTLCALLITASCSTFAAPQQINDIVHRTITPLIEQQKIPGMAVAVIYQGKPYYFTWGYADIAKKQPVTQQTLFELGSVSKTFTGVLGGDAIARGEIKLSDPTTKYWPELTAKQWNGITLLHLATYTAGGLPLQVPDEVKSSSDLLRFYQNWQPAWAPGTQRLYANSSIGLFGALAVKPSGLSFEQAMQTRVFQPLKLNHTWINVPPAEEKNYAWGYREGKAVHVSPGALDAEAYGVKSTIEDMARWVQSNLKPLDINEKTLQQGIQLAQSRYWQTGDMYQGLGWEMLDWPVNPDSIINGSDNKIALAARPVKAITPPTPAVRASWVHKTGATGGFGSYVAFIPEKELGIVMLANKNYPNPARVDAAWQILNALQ
#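 20 mM phosphate pH 7.0 + 0.01% (detergent screen) or 0.0001% Triton X-100; 5.3 nM AmpC reagent; cpd preinc 15 min RT; nitrocefin (800 uM stock) to start; A480 q20 s × 4 min; Activity was normalised to no-enzyme and no-compound control wells.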
# Pf growth 48h: Primary qHTS for delayed death inhibitors of the malarial parasite plastid, 48 hour incubation; P. falciparum luciferase growth in erythrocytes, 48 h; Potency, µM (top dose mostly 28.7 µM), inactives show at the highest dose activity change, negative = inhibition, most hits filed as inhibitors; actives 5.9% (n = 310,000)
#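 In quantitative HTS format, infected erythrocytes bearing luciferase-reporter parasites were treated for a single generation at 37 C. Luminescence after adding detection reagent served as the growth measure.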
# AmpC no deterg: qHTS Inhibitors of AmpC Beta-Lactamase (assay without detergent). P00811. AmpC nitrocefin hydrolysis, absorbance 480 nm, 0.0001% Triton. AID 485341, 2010. actives 0.52% (n = 330,000). Potency, µM (top dose mostly 57.1 µM), without a hit: at the highest dose activity change, negative = inhibition, actives largely listed as inhibitors;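 note: plate controls were no compound for no effect and no enzyme for full effect; nearly all actives have a fitted effect of over 20% in size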
#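 20 mM phosphate pH 7.0 + 0.01% (detergent screen) or 0.0001% Triton X-100; 5.3 nM AmpC reagent; cpd preinc 15 min RT; nitrocefin (800 uM stock) to start; A480 q20 s × 4 min; Activity was normalised to no-enzyme and no-compound control wells.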
# HCV inh: qHTS Assay for Inhibitors of Hepatitis C Virus (HCV); Huh7.5.1 HCVcc-Cre infection, luciferase reporter, 44 h; Potency, µM (top dose mostly 41.8 µM), without a hit: at the highest dose activity change, negative = inhibition, most hits filed as inhibitors; actives 3.4% (n = 340,000); AID 651820, 2012
#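 Compounds are dispensed onto cells plated 4 h earlier at 1,000 per well, with HCVcc-Cre virus (about 0.5 moi) added next. Following 44 h of culture, luminescent signal is measured for 15 sec after 15 min with substrate at room temperature.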
# Pf growth 96h: Primary qHTS for delayed death inhibitors of the malarial parasite plastid, 96 hour incubation; P. falciparum luciferase reporter growth, 96 h; Potency, µM (titrated, usually from 28.7 µM), inactives show top-dose activity change, negative = inhibition, most hits filed as inhibitors; actives 6.9% (n = 320,000)
#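 Two parasite generations (96 h, 37 C, 5% CO2) of compound exposure in infected erythrocytes (0.05% parasitemia, 2% hematocrit). Luciferase-reporter P. falciparum; decreased luminescence indicates inhibited growth, aimed at apicoplast-acting delayed death.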
# Active calls of the source: *; ? = inconclusive; · = not tested or not shown; [ ] = dose if it differs, or a comment. Calls come from the whole dose curve; as a rule, active = well fitted curve in the direction sought with a large enough effect; inconclusive = small, poorly fitted or top-dose-only effect, or another doubt; inactive = no such curve, though single readings can be large; an effect the other way counts as inactive or inconclusive. Unless noted, % is set by controls: 0 for no effect and ±100 for the full control effect; potency is the fitted concentration of half-maximal effect.
SMILES,AMA1-RON2 inh,AmpC detergent,Pf growth 48h,AmpC no deterg,HCV inh,Pf growth 96h
CCOC(=O)c1ccc(NC(=S)NCCCN2CCCC2=O)cc1,-4.1%,-1.7%,44.0%,-2.7%,?,2.62µM*
O=C(CN1CCNCC1)NC1CCCCC1,·,·,5.5%,·,·,5.3%
COc1cccc(NC(=O)C(CCSC)NC(=O)C2CCC(C)CC2)c1 (stereo unspecified),·,10.4%,·,·,·,·
CCOC(=O)C1=C(Nc2ccccc2)CC(C)(O)C(C(=O)OCC)C1c1ccc(Br)cc1 (stereo unspecified),-11.3%,-13.1%,14.7µM*,14.2%,?,?
CSc1ccccc1NC(=O)c1cc(-c2cccnc2)nc2ccc(Br)cc12,-6.9%,-0.3%,?,-14.8%,11.2µM*,?
O=S(=O)(c1ccccc1)N1CCN(c2ccnc3cc(Cl)ccc23)CC1,-13.8%,-6.4%,?,15.5%,?,30.1%
COc1ccc(-c2noc(CC(=O)N(C)c3cc(Cl)c(OC)cc3OC)n2)cc1,·,1.2%,·,·,·,·
CCCCCOc1ccc(Cn2ccnc2)cc1[N+](=O)[O-],-4.4%,0.6%,?,-3.9%,11.2µM*,?
CC(=O)N1CCc2c(sc3c2c(=O)n(-c2cccc(Cl)c2)c(=O)n3Cc2ccc(F)cc2Cl)C1,·,7.2%,·,·,·,·
Cc1cccc(S(=O)(=O)c2c(N)n(/N=C/c3cccnc3)c3nc4ccccc4nc23)c1,8.5%,-5.2%,-19.7%,-15.3%,?,·
C=CCSc1cc(C)nc2c(-c3ccccc3)c(C)nn12,31.5%,-4.3%,?,30.7%,?,10.4µM*
CCOCCCNC(=O)C1CCN(c2cc(C)nc3c(-c4ccc(OC)c(OC)c4)c(C)nn23)CC1,-7.8%,?,4.15µM*,51.7%,11.2µM*,-4.0%
O=C(N1CCOCC1)N1CCN(c2nc(-c3ccc(F)cc3)cs2)CC1,-1.4%,3.1%,-12.1%,121.5%,-22.4%,7.38µM*
CCN(CC)CCCn1c(=S)[nH]c2ccc(Cl)cc2c1=O,2.9%,0.9%,?,0.282µM*,?,-6.4%
C=CCN(c1ccccc1C(=O)NCC(=O)O)S(=O)(=O)c1ccc(C)cc1,20.5%,3.7%,17.3%,-13.1%,17.0%,5.5%
Cc1ccc(S(=O)(=O)CC(=O)N2CCCCCC2)cc1,-5.1%,3.8%,14.4%,-9.2%,14.7%,?
CCCOc1cccc(C2C(C(=O)c3ccc(C)o3)=C(O)C(=O)N2CCN2CCOCC2)c1 (stereo unspecified),8.6%,?,-1.5%,-10.4%,12.3%,-21.1%
COc1ccccc1NS(=O)(=O)c1cc(NC(=S)NCCN2CCOCC2)ccc1N1CCOCC1,5.6%,-7.8%,?,78.3%,-20.6%,14.7µM*
CC1=C(C(=O)OC(C)C)C(c2cccs2)C(C(=O)OC(C)C)=C(C)N1,12.4%,-9.2%,13.1µM*,-1.5%,?,?
CC1=CC(C)(C)N2C(=O)C3(NCCc4c3[nH]c3ccccc43)c3cc(C)cc1c32 (stereo unspecified),-13.5%,-4.8%,?,8.0%,7.94µM*,?
Cc1ccccc1C(=O)Nc1ccc(N2CCN(C(=O)c3ccco3)CC2)cc1,-0.9%,-14.2%,-7.9%,8.7%,-11.3%,?
Cc1ccc(-n2ncc3c(Nc4cccc(Cl)c4)ncnc32)c(C)c1,·,8.8%,·,·,·,·
CC12C=CC(=O)C=C1CCC1C3CCC(O)(C(=O)CO)C3(C)CC(O)C12F (stereo unspecified),20.5%,·,·,·,32.4%,·
COc1ccc(C)cc1NS(=O)(=O)c1c(C(=O)N2CCCCCC2)c(C)n(C)c1C,·,-4.8%,·,·,·,·
CC(C)NC(=O)CCCN1C(=O)c2ccccc2Sc2ncccc21,5.8%,-5.1%,12.5%,0.2%,10.0%,0.262µM*
SMILES,AMA1-RON2 inh,AmpC detergent,Pf growth 48h,AmpC no deterg,HCV inh,Pf growth 96h
COc1ccc(OC)c(CN2CCSCC2)c1,-12.5%,?,?,-9.6%,5.1%,-2.3%
CCN1CCN(C2CC(=O)NC2=O)CC1 (stereo unspecified),·,0.1%,6.3%,-2.5%,·,8.28µM*
CCCc1c(NC(=O)Nc2ccc(F)cc2)cnn1-c1ccc(Cl)cc1,-20.3%,-6.0%,6.57µM*,-36.2%,15.4%,?
Cc1ccccc1CCNC(=O)c1ccc2c(c1)nc1n2CCC(C)C1 (stereo unspecified),·,25.6%,·,·,·,·
Cc1cccc(N2CCN(c3nc4ccc(C)cc4n4cnnc34)CC2C)c1 (stereo unspecified),·,-1.7%,·,·,·,·
COc1ccccc1CNC(=O)c1cc2cccc3c2n1CCS3,·,-3.0%,·,·,·,·
COc1ccc(OC)c(-c2noc(N3CCN(c4ccc(Cl)cc4)CC3)n2)c1,·,1.7%,·,·,·,·
CCOC(=O)C1(CCOc2ccccc2)CCN(Cc2cc(OC)c3c(c2)OCO3)CC1,?,-0.7%,?,90.3%,11.2µM*,?
Cc1cc(N2CCC(C)CC2)nc2ccc(NC(=O)/C=C/c3cccc(Cl)c3)cc12,·,3.1%,·,·,·,·
COc1ccccc1CCNC(=O)Cc1c(C)c2cc3c(C(C)(C)C)coc3c(C)c2oc1=O,·,2.5%,·,·,·,·
O=C1N(Cc2cccc(Cl)c2)C[C@@H]2C[C@@H](c3cccn3-c3nccs3)N3CCC[C@@]123,-3.0%,6.9%,?,77.7%,?,?
CC(C)C1C(=O)CC(c2ccccc2)NC1c1ccccc1 (stereo unspecified),-0.1%,2.0%,-28.4%,-4.7%,5.1%,1.17µM*
CCOc1ccccc1N1CCN(C(=S)NC(=O)C23CC4CC(CC(C4)C2)C3)CC1,0.0%,-17.0%,8.28µM*,-4.4%,30.2%,?
COc1ccc(C(=O)NNC(=O)CSc2nnc(COc3ccc4ccccc4c3)n2C)cc1,74.5%,-1.5%,3.6%,0.4%,-3.4%,2.33µM*
O=C(O)CCCC(=O)Nc1ccc(-n2ccc(C(F)(F)F)n2)cc1,-5.6%,3.4%,3.8%,-12.3%,24.7%,15.6%
CS(=O)(=O)N(CC(=O)Nc1ccc(F)cc1F)C1CCCCC1,10.9%,?,32.2%,1.1%,11.5%,-3.1%
CCCCCc1ccc(CC(=O)O)cc1,2.0%,-0.3%,10.3%,-14.0%,24.2%,9.28µM*
Cc1ccc(Cl)cc1NC(=O)C[n+]1ccc(Cc2ccc([N+](=O)[O-])cc2)cc1,-1.3%,2.5%,?,4.7%,?,1.85µM*
COc1cccc(N2CCN(C(=O)c3cc4c(s3)-c3c(C)cccc3OC4)CC2)c1,·,21.6%,·,·,·,·

# Compound activity (PubChem)
